Reference: PubChem BioAssay AID1159580 (chemical genetic matrix, 2015)
“And” between values parts separate entries of the source, which are not always exact repeats. Equal entries are not always repeated. The campaign covered roughly 5,500 compounds. About 2,000 (36%) were called active. About 18% were inconclusive and are not listed. No stated cut-off is given here; in the data, active means normalized growth mostly below about 0.91 (no sharp cut-off); inconclusive means no clear call, values can overlap the other calls; inactive means mostly above about 0.92. The list shows a part of the results.

Test: chemical genetic growth profiling, strain panel (AID 1159580);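 further: tested at 20 µM; growth read once vehicle control cultures reached saturation at 30 °C; 1 = growth at the plate median or of vehicle wells; lower values mean less growth of the strain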
Conditions: growth OD

Measured: normalized growth

ClC1=C(Cl)C2(Cl)C3C4CC(C5OC45)C3C1(Cl)C2(Cl)Cl (configuration not stated)
inactive: S. cerevisiae deletion strains, locus YAL013W, strain DEP1, hits give low values 0.992 | S. cerevisiae deletion strains, locus YBR021W, strain FUR4, hits give low values 0.948 and 0.959 | S. cerevisiae deletion strains, locus YBR229C, strain ROT2, hits give low values 0.997 and 1 | S. cerevisiae deletion strains, locus YCL029C, strain bik1, hits give low values 0.967 and 1.02 | S. cerevisiae deletion strains, locus YDL035C, strain GPR1, hits give low values 0.981 and 0.974 | S. cerevisiae deletion strains, locus YDL074C, strain BRE1, hits give low values 1.03 | S. cerevisiae deletion strains, locus YDL101C, strain DUN1, hits give low values 0.993 and 1 | S. cerevisiae deletion strains, locus YDL134C, strain PPH21, hits give low values 0.998 and 0.988 | S. cerevisiae deletion strains, locus YDL185W, strain tfp1, hits give low values 0.996 and 1.03 | S. cerevisiae deletion strains, locus YDL192W, strain arf1, hits give low values 0.986 and 1.01 | S. cerevisiae deletion strains, locus YDR101C, strain arx1, hits give low values 0.973 and 1.01 | S. cerevisiae deletion strains, locus YDR150W, strain NUM1, hits give low values 1 and 0.976 | S. cerevisiae deletion strains, locus YDR162C, strain NBP2, hits give low values 0.999 and 0.969 | S. cerevisiae deletion strains, locus YDR318W, strain mcm21, hits give low values 0.983 and 1.01 | S. cerevisiae deletion strains, locus YDR388W, hits give low values 0.97 and 1.01 | S. cerevisiae deletion strains, locus YDR502C, strain sam2, hits give low values 0.983 and 1 | S. cerevisiae deletion strains, locus YEL061C, strain CIN8, hits give low values 1 | S. cerevisiae deletion strains, locus YER110C, hits give low values 0.971 and 1.02 | S. cerevisiae deletion strains, locus YER155C, strain BEM2, hits give low values 0.982 and 1.01 | S. cerevisiae deletion strains, locus YER167W, strain BCK2, hits give low values 0.976 and 0.99 | S. cerevisiae deletion strains, locus YGL078C, strain dbp3, hits give low values 0.978 and 1.01 | S. cerevisiae deletion strains, locus YGL086W, strain mad1, hits give low values 0.983 and 1.01 | S. cerevisiae deletion strains, locus YGL248W, strain PDE1, hits give low values 1 and 1.01 | S. cerevisiae deletion strains, locus YGR078C, strain PAC10, hits give low values 1 and 1.01 | S. cerevisiae deletion strains, locus YGR135W, strain pre9, hits give low values 0.988 and 0.995 | S. cerevisiae deletion strains, locus YGR229C, strain SMI1, hits give low values 0.971 | S. cerevisiae deletion strains, locus YGR252W, strain gcn5, hits give low values 0.968 and 0.972 | S. cerevisiae deletion strains, locus YHR030C, strain SLT2, hits give low values 0.99 and 1.04 and 1.01 | S. cerevisiae deletion strains, locus YHR079C, strain IRE1 (second series), hits give low values 0.971 and 1.01 | S. cerevisiae deletion strains, locus YHR079C, strain IRE1, hits give low values 1.01 | S. cerevisiae deletion strains, locus YHR094C, strain hxt1, hits give low values 0.974 and 1.01 | S. cerevisiae deletion strains, locus YHR129C, strain ARP1, hits give low values 0.998 and 1.02 | S. cerevisiae deletion strains, locus YHR200W, strain rpn10, hits give low values 0.978 and 1.02 | S. cerevisiae deletion strains, locus YIL066C, strain RNR3, hits give low values 1 and 0.968 | S. cerevisiae deletion strains, locus YIL073C, strain SPO22, hits give low values 0.919 and 1.08 | S. cerevisiae deletion strains, locus YIL125W, strain kgd1, hits give low values 0.985 and 1.01 | S. cerevisiae deletion strains, locus YIR030C, strain dcg1, hits give low values 0.979 and 1.02 | S. cerevisiae deletion strains, locus YJL095W, strain BCK1, hits give low values 1.02 and 1.05 and 1.06 | S. cerevisiae deletion strains, locus YJL134W, strain LCB3, hits give low values 0.982 and 1.01 | S. cerevisiae deletion strains, locus YJL168C, strain set2, hits give low values 0.98 and 1.01 | S. cerevisiae deletion strains, locus YJL187C, strain SWE1 (second series), hits give low values 0.991 and 1.02 | S. cerevisiae deletion strains, locus YJR043C, strain POL32, hits give low values 0.975 and 0.987 | S. cerevisiae deletion strains, locus YJR066W, strain TOR1, hits give low values 0.962 | S. cerevisiae deletion strains, locus YJR075W, strain HOC1, hits give low values 1 and 1.03 | S. cerevisiae deletion strains, locus YKL009W, strain mrt4, hits give low values 0.988 and 1.01 | S. cerevisiae deletion strains, locus YKL068W, hits give low values 0.986 and 1 | S. cerevisiae deletion strains, locus YKL085W, strain MDH1 (second series), hits give low values 0.983 and 0.995 | S. cerevisiae deletion strains, locus YKL085W, strain MDH1, hits give low values 0.983 and 0.995 | S. cerevisiae deletion strains, locus YKL190W, strain CNB1, hits give low values 1 and 0.986 | S. cerevisiae deletion strains, locus YKR001C, strain vps1, hits give low values 0.98 and 1.02 | S. cerevisiae deletion strains, locus YLR039C, strain RIC1, hits give low values 0.975 and 1.15 | S. cerevisiae deletion strains, locus YLR058C, strain SHM2, hits give low values 0.984 and 1.02 | S. cerevisiae deletion strains, locus YLR102C, strain apc9, hits give low values 0.984 and 1.01 | S. cerevisiae deletion strains, locus YLR113W, strain HOG1, hits give low values 0.937 | S. cerevisiae deletion strains, locus YLR262C, strain YPT6, hits give low values 0.953 and 1.24 | S. cerevisiae deletion strains, locus YLR268W, strain sec22, hits give low values 0.977 and 1.02 | S. cerevisiae deletion strains, locus YLR330W, strain CHS5, hits give low values 0.996 and 1.01 | S. cerevisiae deletion strains, locus YLR342W, strain FKS1 (second series), hits give low values 0.984 and 0.998 | S. cerevisiae deletion strains, locus YLR371W, strain rom2, hits give low values 0.97 and 1.02 | S. cerevisiae deletion strains, locus YLR418C, strain cdc73, hits give low values 0.964 and 0.976 | S. cerevisiae deletion strains, locus YML016C, strain PPZ1, hits give low values 0.996 and 1 | S. cerevisiae deletion strains, locus YML032C, strain rad52, hits give low values 0.967 and 0.998 | S. cerevisiae deletion strains, locus YML124C, strain tub3, hits give low values 0.973 and 1.01 | S. cerevisiae deletion strains, locus YMR078C, strain ctf18, hits give low values 0.973 and 1.01 | S. cerevisiae deletion strains, locus YMR223W, strain ubp8, hits give low values 0.975 and 1.01 | S. cerevisiae deletion strains, locus YMR263W, strain SAP30, hits give low values 1.01 | S. cerevisiae deletion strains, locus YMR307W, strain GAS1, hits give low values 0.909 and 0.97 | S. cerevisiae deletion strains, locus YNL067W, strain RPL9B, hits give low values 0.999 and 1.04 | S. cerevisiae deletion strains, locus YNL128W, strain TEP1, hits give low values 0.994 and 1.02 | S. cerevisiae deletion strains, locus YNL153C, strain GIM3, hits give low values 0.999 and 1.03 | S. cerevisiae deletion strains, locus YNL183C, strain NPR1, hits give low values 0.948 | S. cerevisiae deletion strains, locus YNL233W, strain BNI4, hits give low values 0.994 and 1.06 | S. cerevisiae deletion strains, locus YNL250W, strain rad50, hits give low values 0.965 and 1 | S. cerevisiae deletion strains, locus YNL271C, strain bni1, hits give low values 0.975 and 1.01 | S. cerevisiae deletion strains, locus YNL298W, strain CLA4, hits give low values 0.97 and 1.01 | S. cerevisiae deletion strains, locus YNL307C, strain MCK1, hits give low values 0.947 and 1.02 | S. cerevisiae deletion strains, locus YNL322C, strain KRE1, hits give low values 0.998 | S. cerevisiae deletion strains, locus YNR052C, strain pop2, hits give low values 0.965 and 1.01 | S. cerevisiae deletion strains, locus YOL006C, strain TOP1, hits give low values 1.01 | S. cerevisiae deletion strains, locus YOL012C, strain htz1 0.925 and 0.987 | S. cerevisiae deletion strains, locus YOL147C, strain pex11, hits give low values 0.966 and 1.02 | S. cerevisiae deletion strains, locus YOR061W, strain CKA2, hits give low values 0.998 and 1 | S. cerevisiae deletion strains, locus YOR069W, strain VPS5, hits give low values 0.995 and 1.01 | S. cerevisiae deletion strains, locus YOR136W, strain idh2, hits give low values 0.974 and 1.02 | S. cerevisiae deletion strains, locus YOR144C, strain elg1, hits give low values 0.97 and 1 | S. cerevisiae deletion strains, locus YOR184W, strain ser1, hits give low values 0.967 and 1.01 | S. cerevisiae deletion strains, locus YOR231W, strain MKK1, hits give low values 1.04 | S. cerevisiae deletion strains, locus YOR316C, strain cot1, hits give low values 0.976 and 1.01 | S. cerevisiae deletion strains, locus YPL055C, strain LGE1, hits give low values 0.999 | S. cerevisiae deletion strains, locus YPL241C, strain CIN2, hits give low values 0.999 and 1.01 | S. cerevisiae deletion strains, locus YPL256C, strain CLN2, hits give low values 1.04 | S. cerevisiae deletion strains, locus YPR119W, strain clb2, hits give low values 0.974 and 1.01 | S. cerevisiae deletion strains, locus YPR141C, strain kar3, hits give low values 0.969 and 1.01 | S. cerevisiae deletion strains, locus YPR163C, strain tif3, hits give low values 0.961 and 1.01 | S. cerevisiae deletion strains, locus YPR167C, strain met16, hits give low values 0.983 and 1.01 | S. cerevisiae deletion strains, strain wtn01, hits give low values 0.971 and 1.03 | S. cerevisiae strains, strain wild type, hits give low values 0.994 and 1.01
